What all share (set-up): scale not given: direction of the effect not stated beside the values
Experiment [1] has as its target Protein translocase subunit SecA (Escherichia coli (strain K12)) (UniProt P10408). Put plainly: Assay to Identify E. coli SecA ATPase Inhibitors. Type of experiment: functional. The conditions noted are these: 30 µM.
The target of experiment [2] is T1, Ubiquitin-activating enzyme e1, putative (Leishmania donovani (strain BPK282A1)) (UniProt E9BSI1).
T1 sequence (whole entry): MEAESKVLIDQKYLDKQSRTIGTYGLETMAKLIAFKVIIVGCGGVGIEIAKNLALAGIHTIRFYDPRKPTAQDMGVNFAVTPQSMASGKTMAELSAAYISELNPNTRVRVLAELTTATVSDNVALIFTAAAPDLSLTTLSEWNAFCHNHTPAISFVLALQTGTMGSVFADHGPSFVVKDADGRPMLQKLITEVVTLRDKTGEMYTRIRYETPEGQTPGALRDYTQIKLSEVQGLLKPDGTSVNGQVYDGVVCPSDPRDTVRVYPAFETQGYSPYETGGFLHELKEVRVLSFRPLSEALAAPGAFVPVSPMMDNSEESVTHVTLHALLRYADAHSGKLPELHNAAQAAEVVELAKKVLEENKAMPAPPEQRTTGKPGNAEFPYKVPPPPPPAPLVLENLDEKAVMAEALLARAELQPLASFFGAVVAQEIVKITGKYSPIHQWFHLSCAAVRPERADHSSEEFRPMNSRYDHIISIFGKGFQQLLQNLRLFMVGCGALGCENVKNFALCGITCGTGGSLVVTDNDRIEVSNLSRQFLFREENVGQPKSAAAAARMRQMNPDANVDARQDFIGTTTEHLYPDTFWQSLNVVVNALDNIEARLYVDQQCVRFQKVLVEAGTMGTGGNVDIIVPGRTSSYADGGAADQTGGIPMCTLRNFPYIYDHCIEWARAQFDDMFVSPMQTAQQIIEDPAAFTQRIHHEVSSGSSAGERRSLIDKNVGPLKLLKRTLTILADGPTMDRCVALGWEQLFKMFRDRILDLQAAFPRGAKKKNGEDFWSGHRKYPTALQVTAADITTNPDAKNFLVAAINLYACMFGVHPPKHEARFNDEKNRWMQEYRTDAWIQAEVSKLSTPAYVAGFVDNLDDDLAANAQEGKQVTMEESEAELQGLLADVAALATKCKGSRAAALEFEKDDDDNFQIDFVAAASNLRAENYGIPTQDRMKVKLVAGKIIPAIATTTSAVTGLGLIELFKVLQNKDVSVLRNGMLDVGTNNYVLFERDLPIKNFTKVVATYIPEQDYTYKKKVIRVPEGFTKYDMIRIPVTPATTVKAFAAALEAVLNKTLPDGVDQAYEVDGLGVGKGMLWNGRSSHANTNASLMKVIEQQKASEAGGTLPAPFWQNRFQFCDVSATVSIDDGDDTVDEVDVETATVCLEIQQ
In words: Leishmania donovani Ubiquitin Activating Enzyme (LdE1). The format is functional. As to conditions: 30 µM.

Experiment [3] deals with AMP-activated protein kinase, AMPK (Homo sapiens) (UniProt P54646+O43741+P54619+Q9UGJ0+Q9Y478+Q13131+Q9UGI9). In words: AMP-dependent Kinase enzyme assay. An in vitro enzyme assay that detects ADP turnover that is directly proportional to AMPK activity. This uses naive AMPK that is activated during the assay with MK-8722. The format is functional. As to conditions: 30 µM.

Experiment [4] addresses Sialic acid-binding Ig-like lectin 9 (Homo sapiens) (UniProt Q9Y336). Put plainly: Hs-Siglec9 ALPHAscreen SOP 20170721. As to conditions: 10 µM.
For another experiment, the system named is Trypanosoma cruzi. In words: Trypanosoma cruzi phosphomannomutase and mannose-1-phosphate guanylyltransferase assay. The format is functional. The conditions noted are these: 10 µM.
Experiment [5] concerns the target T2, Arginase-2, mitochondrial (Homo sapiens) (UniProt P78540).
T2 sequence (whole entry): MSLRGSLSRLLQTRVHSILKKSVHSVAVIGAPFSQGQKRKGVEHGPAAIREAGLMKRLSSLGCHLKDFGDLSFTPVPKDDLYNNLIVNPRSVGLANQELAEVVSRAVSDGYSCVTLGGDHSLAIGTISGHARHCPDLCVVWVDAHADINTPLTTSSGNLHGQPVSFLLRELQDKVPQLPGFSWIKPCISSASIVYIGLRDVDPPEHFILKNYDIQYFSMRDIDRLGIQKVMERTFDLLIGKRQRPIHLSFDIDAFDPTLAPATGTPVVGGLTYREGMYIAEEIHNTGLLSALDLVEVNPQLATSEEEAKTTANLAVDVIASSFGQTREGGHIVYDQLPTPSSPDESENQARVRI
Put plainly: in vitro enzyme assay to detect the production of urea directly proportional to the activity of Arginase II. Note: in the data most compounds retested in dose-response had high values. The format is functional. The conditions noted are these: 33.3 µM.

The target in experiment [6] is T3, Proteasome subunit beta (Trypanosoma cruzi) (UniProt O96673).
T3 sequence (whole entry): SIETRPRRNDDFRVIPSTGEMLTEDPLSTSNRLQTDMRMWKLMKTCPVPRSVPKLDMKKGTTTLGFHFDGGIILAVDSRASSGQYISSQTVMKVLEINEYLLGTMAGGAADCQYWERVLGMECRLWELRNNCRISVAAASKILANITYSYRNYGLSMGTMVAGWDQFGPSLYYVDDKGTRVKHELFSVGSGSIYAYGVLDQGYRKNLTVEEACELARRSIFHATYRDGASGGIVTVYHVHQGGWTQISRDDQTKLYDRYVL
Put plainly: Trypanosoma cruzi proteasome chymotrypsin-like activity (TcProtChymo) assay. Note: in the data most compounds retested in dose-response had high values. As to conditions: 9.37 µM. Type of experiment: functional.

For a further experiment, the species on record is Homo sapiens. In words: To identify inhibition of the IFN signalling (Jak-Stat) pathway via expression of an eGFP reporter gene under the control of an IFN-stimulated response element (ISRE) containing MxA promoter. Type of experiment: functional. The conditions noted are these: 30 µM.
Experiment [7] has as its target T4, Tyrosyl-tRNA synthetase, putative (Trypanosoma cruzi (strain CL Brener)) (UniProt Q4DSP6).
T4 sequence (whole entry): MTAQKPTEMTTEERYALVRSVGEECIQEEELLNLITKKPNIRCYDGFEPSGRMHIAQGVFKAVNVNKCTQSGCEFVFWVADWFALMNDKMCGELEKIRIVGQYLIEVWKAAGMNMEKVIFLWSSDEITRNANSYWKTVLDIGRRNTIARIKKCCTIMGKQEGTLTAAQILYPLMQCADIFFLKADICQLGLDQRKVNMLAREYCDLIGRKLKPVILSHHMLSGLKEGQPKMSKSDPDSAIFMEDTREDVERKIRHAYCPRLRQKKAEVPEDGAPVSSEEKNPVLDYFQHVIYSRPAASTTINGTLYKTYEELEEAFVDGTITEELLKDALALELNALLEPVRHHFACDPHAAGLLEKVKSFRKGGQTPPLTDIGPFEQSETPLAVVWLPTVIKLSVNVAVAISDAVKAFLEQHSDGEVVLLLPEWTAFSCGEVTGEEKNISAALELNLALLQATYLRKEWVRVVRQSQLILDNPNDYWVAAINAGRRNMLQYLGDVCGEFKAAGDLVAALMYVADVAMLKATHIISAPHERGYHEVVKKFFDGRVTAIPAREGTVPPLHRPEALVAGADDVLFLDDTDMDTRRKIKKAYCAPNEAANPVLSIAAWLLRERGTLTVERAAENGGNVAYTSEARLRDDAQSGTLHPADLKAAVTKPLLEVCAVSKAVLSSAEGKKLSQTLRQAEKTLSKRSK
Put plainly: Trypanosoma cruzi tyrosyl tRNA synthetase (TcYRS) _High Tyrosine SOP. Note: in the data most compounds retested in dose-response had high values. Type of experiment: functional. As to conditions: 30 µM.

For experiment [8], the target named is T4, Tyrosyl-tRNA synthetase, putative (Trypanosoma cruzi (strain CL Brener)). In words: Trypanosoma cruzi tyrosyl tRNA synthetase (TcYRS) SOP. Type of experiment: functional. As to conditions: 30 µM.
In experiment [9] the target is Chromo domain-containing protein 1 (Saccharomyces cerevisiae (strain ATCC 204508 / S288c) (Baker's yeast)) (UniProt P32657). In words: ScCHD-1 Enzyme Inhibition Assay. Note: in the data most compounds retested in dose-response had high values. Type of experiment: functional. The conditions noted are these: 30 µM.

SMILES strings stand for the structures. For some of these results: Results with a measured potency or affinity are listed apart.

Experimental findings from ChEMBL document CHEMBL3988442, “University of Dundee, Small-Polar-MMV Screening Library” (2021) are described below.

Chain of Sialic acid-binding Ig-like lectin 9 (Homo sapiens) (Q9Y336 whole entry): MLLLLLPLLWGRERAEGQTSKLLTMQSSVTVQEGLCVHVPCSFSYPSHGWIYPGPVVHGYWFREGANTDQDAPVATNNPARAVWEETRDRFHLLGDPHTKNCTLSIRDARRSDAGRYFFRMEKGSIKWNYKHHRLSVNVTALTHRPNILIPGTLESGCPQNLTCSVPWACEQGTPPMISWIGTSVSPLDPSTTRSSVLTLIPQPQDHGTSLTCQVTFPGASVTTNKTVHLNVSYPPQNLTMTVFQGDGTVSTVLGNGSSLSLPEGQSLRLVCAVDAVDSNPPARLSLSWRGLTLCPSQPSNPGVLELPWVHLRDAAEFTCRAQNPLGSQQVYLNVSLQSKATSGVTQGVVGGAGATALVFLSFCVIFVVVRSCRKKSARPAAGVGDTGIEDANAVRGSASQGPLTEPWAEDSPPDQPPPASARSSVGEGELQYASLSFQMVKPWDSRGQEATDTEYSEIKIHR
Chain of Chromo domain-containing protein 1 (Saccharomyces cerevisiae (strain ATCC 204508 / S288c) (Baker's yeast)) (P32657 whole entry, the tested form may be a part): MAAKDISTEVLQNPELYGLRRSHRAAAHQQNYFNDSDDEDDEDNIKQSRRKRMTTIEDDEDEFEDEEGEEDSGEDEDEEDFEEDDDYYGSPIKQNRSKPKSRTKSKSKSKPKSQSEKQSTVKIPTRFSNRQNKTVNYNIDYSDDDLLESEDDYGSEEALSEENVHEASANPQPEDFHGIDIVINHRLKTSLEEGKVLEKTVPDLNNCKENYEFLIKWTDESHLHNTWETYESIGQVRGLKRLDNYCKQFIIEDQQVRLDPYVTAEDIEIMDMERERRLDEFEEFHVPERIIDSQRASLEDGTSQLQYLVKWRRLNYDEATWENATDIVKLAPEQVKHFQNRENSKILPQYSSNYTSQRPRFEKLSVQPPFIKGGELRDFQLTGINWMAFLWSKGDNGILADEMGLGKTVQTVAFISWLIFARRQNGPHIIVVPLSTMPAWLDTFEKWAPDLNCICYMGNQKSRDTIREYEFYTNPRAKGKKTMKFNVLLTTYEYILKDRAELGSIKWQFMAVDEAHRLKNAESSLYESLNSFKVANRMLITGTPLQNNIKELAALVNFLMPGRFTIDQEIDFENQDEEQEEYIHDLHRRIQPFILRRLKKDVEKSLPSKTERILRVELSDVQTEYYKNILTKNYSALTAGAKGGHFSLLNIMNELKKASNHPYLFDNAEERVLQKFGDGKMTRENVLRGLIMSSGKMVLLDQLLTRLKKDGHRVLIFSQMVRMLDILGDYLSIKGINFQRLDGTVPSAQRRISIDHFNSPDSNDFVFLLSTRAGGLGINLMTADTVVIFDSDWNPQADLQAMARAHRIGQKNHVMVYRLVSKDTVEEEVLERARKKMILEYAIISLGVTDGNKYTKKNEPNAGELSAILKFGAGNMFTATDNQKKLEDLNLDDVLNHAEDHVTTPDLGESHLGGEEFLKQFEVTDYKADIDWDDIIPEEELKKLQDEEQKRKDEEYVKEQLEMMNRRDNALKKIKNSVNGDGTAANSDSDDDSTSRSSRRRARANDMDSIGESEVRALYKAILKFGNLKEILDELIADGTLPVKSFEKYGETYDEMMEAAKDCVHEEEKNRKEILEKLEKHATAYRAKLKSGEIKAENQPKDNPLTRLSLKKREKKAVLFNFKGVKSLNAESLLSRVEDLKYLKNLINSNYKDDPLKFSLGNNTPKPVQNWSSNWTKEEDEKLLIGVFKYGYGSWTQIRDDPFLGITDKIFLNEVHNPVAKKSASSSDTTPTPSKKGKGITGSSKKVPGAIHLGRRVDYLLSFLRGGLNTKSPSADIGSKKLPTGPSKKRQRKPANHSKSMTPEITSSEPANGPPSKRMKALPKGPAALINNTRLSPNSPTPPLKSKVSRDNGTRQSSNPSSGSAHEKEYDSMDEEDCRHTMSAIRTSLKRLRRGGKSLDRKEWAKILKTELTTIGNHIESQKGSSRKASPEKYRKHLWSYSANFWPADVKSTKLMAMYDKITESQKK
Chain of Protein translocase subunit SecA (Escherichia coli (strain K12)) (P10408 whole entry): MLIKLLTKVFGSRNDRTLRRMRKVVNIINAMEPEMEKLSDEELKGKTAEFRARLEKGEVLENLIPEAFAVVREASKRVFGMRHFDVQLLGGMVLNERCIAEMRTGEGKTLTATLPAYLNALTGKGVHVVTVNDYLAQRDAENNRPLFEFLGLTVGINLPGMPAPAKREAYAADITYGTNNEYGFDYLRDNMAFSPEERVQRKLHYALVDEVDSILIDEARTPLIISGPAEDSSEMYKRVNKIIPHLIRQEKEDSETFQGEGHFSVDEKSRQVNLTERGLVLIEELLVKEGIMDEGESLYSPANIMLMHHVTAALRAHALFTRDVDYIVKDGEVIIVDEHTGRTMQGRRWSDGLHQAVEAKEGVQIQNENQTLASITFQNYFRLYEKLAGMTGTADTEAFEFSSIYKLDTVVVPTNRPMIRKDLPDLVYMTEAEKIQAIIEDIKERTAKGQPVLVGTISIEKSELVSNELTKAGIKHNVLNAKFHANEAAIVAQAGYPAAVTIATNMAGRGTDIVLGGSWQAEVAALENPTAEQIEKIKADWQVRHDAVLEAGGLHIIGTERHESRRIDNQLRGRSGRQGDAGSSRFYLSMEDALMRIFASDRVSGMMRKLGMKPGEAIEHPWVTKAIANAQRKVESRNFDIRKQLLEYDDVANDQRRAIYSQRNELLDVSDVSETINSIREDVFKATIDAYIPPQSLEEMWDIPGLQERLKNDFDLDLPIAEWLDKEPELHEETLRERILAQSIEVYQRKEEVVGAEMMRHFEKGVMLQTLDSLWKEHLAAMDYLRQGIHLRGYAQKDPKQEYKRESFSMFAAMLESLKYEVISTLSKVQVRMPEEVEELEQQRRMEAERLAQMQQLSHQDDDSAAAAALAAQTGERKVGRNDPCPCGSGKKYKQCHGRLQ

`CC(C)(O)C1CCN(C(=O)Nc2nc(-c3ccccc3)ns2)CC1`: the Percent Effect in [1] is -2.39%; in experiment [2], 2.7%; in experiment [3], -2.64%; in [4], 7.48%; in the experiment with Trypanosoma cruzi, 2.25%; in experiment [5] it was 18.6%. For the same compound, the Percent Effect was 18.8% in [6]; 55.5% in the experiment filed under Homo sapiens; 1.07% in experiment [7]; 3.7% in [8]; -3.52% in experiment [9].
As for `CC(C(N)=O)N(C)CCCc1cc(-c2ccccc2)no1` (stereo not drawn), the Percent Effect is -2.48% in [1]; 13.5% in experiment [2]; 3.69% in [3]; 0.652% in [4]; -9.75% with Trypanosoma cruzi; -0.185% in [5]. The Percent Effect is 7.54% in experiment [6]; 10.5% in the experiment listed under Homo sapiens; 5.94% in [7]; 13.4% in [8]; -3.63% in experiment [9].
Consider `CC(C)Nc1ncnc2c1CCN(C(=O)Cc1ccccn1)CC2`, for which the Percent Effect in [1] was -6.13%; in [2], 1.33%; in experiment [3], -12.1%; in [4], -2.69%; in the experiment on Trypanosoma cruzi, -6.48%; in experiment [5] it was -10.4%. Further, the Percent Effect was 10.3% in [6]; -12.6% in the experiment filed under Homo sapiens; -2.12% in [7]; -2.56% in [8]; -11% in experiment [9].
On to `Cc1cc(CN(C)C(=O)C2CCCN(C(=O)c3ccc(Cl)cc3)C2)no1` (stereo not drawn), for which the Percent Effect was -4.75% in [1]; -39% in experiment [2]; 3.47% in experiment [3]; 5.71% in experiment [4]; -0.885% in the experiment on Trypanosoma cruzi; -20.7% in experiment [5]. In addition, the Percent Effect in [6] is 11.7%; in the experiment listed under Homo sapiens it was 0.275%; in experiment [7], 2.15%; in [8], 11.1%; in experiment [9] it was -7.95%.
Take `Cc1noc([C@@H]2CC[C@@H]3[C@@H](CCN3S(=O)(=O)C3CC3)O2)n1`: the Percent Effect in experiment [1] is 0.234%; in experiment [2], 8.11%; in experiment [3] it was 10.7%; in [4], -3.31%; in the experiment with Trypanosoma cruzi, -4.3%; in experiment [5] it was 3.33%. Besides, the Percent Effect in [6] is 17.2%; in the experiment filed under Homo sapiens it was 4.51%; in experiment [7] it was 5.94%; in experiment [8], 11%; in [9] it was 6.55%.
On to `COc1ccccc1CN1CC[C@]2(C[C@H](OC)CO2)C1`, for which the Percent Effect in experiment [1] was -4.71%; in [2] it was 9.33%; in experiment [3], 3.5%; in [4], 4.02%; with Trypanosoma cruzi, -4.52%; in experiment [5], -12.5%. The Percent Effect was 15% in [6]; -8.4% in the experiment filed under Homo sapiens; 5.29% in experiment [7]; 7.69% in experiment [8]; -5.98% in experiment [9].
As to `Cn1cc(CN2CCc3nc(-c4ccccn4)nc(O)c3C2)cn1`, the Percent Effect in [1] was -7.26%; in experiment [2], 2.67%; in experiment [3], -8.66%; in experiment [4], 8.08%; in the experiment on Trypanosoma cruzi, 6.69%; in [5], -3.96%. The Percent Effect was -0.617% in experiment [6]; -0.651% in the experiment listed under Homo sapiens; 10.6% in experiment [7]; 29.5% in experiment [8]; -10.9% in experiment [9].
Regarding `Cc1noc(C2CCCN(C(=O)c3ccc(Br)o3)C2)n1` (stereo not drawn), the Percent Effect was -6.46% in experiment [1]; 13% in experiment [2]; -5.37% in [3]; -19.7% in experiment [4]; 7.54% in the experiment with Trypanosoma cruzi; -4.84% in [5]. For the same compound, the Percent Effect was 13.8% in [6]; 1.55% in the experiment listed under Homo sapiens; 3.81% in experiment [7]; 21.2% in experiment [8]; -17.1% in experiment [9].
